# In PMC8384837, “Expanding the binding specificity for RNA recognition by a PUF domain”:
# Substitutions are numbered along the chain they refer to.
# What was measured:
# Experiment in all cases: yeast three-hybrid, YBZ-1, SC-Leu-His + 0.5 mM 3-AT, 4 days
# Details in all cases: tags: N-Gal4 AD-HA kept; label: inside an RPR1-promoter hybrid RNA with tandem MS2 sites; ssRNA
# [1] = molecular target: PUM1 PUF domain R7-RER (Homo sapiens, UniProt Q14671 828-1176, S1079R;N1080E;E1083R)
# Procedure, shortened: (§1)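 Repeat regions from input (SC-Leu) and selection (SC-Leu-His + 0.5 mM 3-AT) plates were PCR-amplified and Illumina-sequenced after four days of growth. The cells were strain YBZ-1 with a LexA–MS2 coat fusion and a HIS3 reporter, co-expressing Pumilio-1 PUF domain libraries and matching RNA elements from a centromeric plasmid. The interaction score is the log change in variant frequency from input to selection, taken in log2 with a pseudocount of 1 for absent variants.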
# [2] = molecular target: T1, PUM1 PUF domain R6-IYS (Homo sapiens, UniProt Q14671 828-1176, N1043I;Q1047S)
# T1 sequence: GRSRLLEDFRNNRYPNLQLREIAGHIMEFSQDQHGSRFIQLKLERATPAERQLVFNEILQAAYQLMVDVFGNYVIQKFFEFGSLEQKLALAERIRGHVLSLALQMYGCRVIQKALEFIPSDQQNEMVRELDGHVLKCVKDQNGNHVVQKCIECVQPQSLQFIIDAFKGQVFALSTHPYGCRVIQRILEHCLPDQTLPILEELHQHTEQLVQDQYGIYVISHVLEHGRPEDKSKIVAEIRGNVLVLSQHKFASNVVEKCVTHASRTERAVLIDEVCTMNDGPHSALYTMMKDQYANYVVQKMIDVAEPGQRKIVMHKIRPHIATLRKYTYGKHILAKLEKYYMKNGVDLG
# Procedure, shortened: as §1
# [3] = molecular target: PUM1 PUF domain R4-CMI (Homo sapiens, UniProt Q14671 828-1176, N971C;H972M;Q975I)
# Procedure, shortened: as §1
# [4] = molecular target: PUM1 PUF domain R8-YFR (Homo sapiens, UniProt Q14671 828-1176, N1122Y;Y1123F;Q1126R)
# Procedure, shortened: as §1
# [5] = molecular target: T2, PUM1 PUF domain R6-WWR (Homo sapiens, UniProt Q14671 828-1176, N1043W;Y1044W;Q1047R)
# T2 sequence: T1 sequence with I216W, Y217W, S220R
# Procedure, shortened: as §1
# [6] = molecular target: PUM1 PUF domain R3-RPK (Homo sapiens, UniProt Q14671 828-1176, C935R;R936P;Q939K)
# Procedure, shortened: as §1
# [7] = molecular target: PUM1 PUF domain R4-ANT (Homo sapiens, UniProt Q14671 828-1176, N971A;H972N;Q975T)
# Procedure, shortened: as §1
# [8] = molecular target: PUM1 PUF domain R8-FYF (Homo sapiens, UniProt Q14671 828-1176, N1122F;Q1126F)
# Procedure, shortened: as §1
# [9] = molecular target: PUM1 PUF domain R5-RNL (Homo sapiens, UniProt Q14671 828-1176, C1007R;R1008N;Q1011L)
# Procedure, shortened: as §1
# [10] = molecular target: PUM1 PUF domain R5-KNQ (Homo sapiens, UniProt Q14671 828-1176, C1007K;R1008N)
# Procedure, shortened: as §1
# [11] = molecular target: PUM1 PUF domain R1-VWR (Homo sapiens, UniProt Q14671 828-1176, S863V;R864W;Q867R)
# Procedure, shortened: as §1
# [12] = molecular target: PUM1 PUF domain R3-GCE (Homo sapiens, UniProt Q14671 828-1176, C935G;R936C;Q939E)
# Procedure, shortened: as §1
# [13] = molecular target: PUM1 PUF domain R1-SWD (Homo sapiens, UniProt Q14671 828-1176, R864W;Q867D)
# Procedure, shortened: as §1
# [14] = molecular target: PUM1 PUF domain R7-QCK (Homo sapiens, UniProt Q14671 828-1176, S1079Q;N1080C;E1083K)
# Procedure, shortened: as §1
sequence,measurement,setting,value
GGCUAGAACUAGUGGAUCCCCCGGCGCCCGGCGGCUCGAGCCCGGGUAAGUUUAAAUAGUCUGCAUGCCGCCGGGCGCCAUGCCUGCAGGUCGACUCUAGAAAACAUG,binding signal,[1],4.54 log2 enrichment (interaction score)
GGCUAGAACUAGUGGAUCCCCCGGCGCCCGGCGGCUCGAGCCCGGGUAAGUGUAAAUAGUCUGCAUGCCGCCGGGCGCCAUGCCUGCAGGUCGACUCUAGAAAACAUG,binding signal,[2],2.42 log2 enrichment (interaction score)
same,binding signal,[3],2.77 log2 enrichment (interaction score)
same,binding signal,[4],5.17 log2 enrichment (interaction score)
same,binding signal,[5],5.15 log2 enrichment (interaction score)
GGCUAGAACUAGUGGAUCCCCCGGCGCCCGGCGGCUCGAGCCCGGGUAAGUGUAAUUAGUCUGCAUGCCGCCGGGCGCCAUGCCUGCAGGUCGACUCUAGAAAACAUG,binding signal,[6],4.23 log2 enrichment (interaction score)
GGCUAGAACUAGUGGAUCCCCCGGCGCCCGGCGGCUCGAGCCCGGGUAAGUGUAUAUAGUCUGCAUGCCGCCGGGCGCCAUGCCUGCAGGUCGACUCUAGAAAACAUG,binding signal,[7],2.52 log2 enrichment (interaction score)
GGCUAGAACUAGUGGAUCCCCCGGCGCCCGGCGGCUCGAGCCCGGGUAAGCGUAAAUAGUCUGCAUGCCGCCGGGCGCCAUGCCUGCAGGUCGACUCUAGAAAACAUG,binding signal,[8],2.55 log2 enrichment (interaction score)
same,binding signal,[4],5.19 log2 enrichment (interaction score)
GGCUAGAACUAGUGGAUCCCCCGGCGCCCGGCGGCUCGAGCCCGGGUAAGUGUUAAUAGUCUGCAUGCCGCCGGGCGCCAUGCCUGCAGGUCGACUCUAGAAAACAUG,binding signal,[9],3.54 log2 enrichment (interaction score)
same,binding signal,[10],4.28 log2 enrichment (interaction score)
GGCUAGAACUAGUGGAUCCCCCGGCGCCCGGCGGCUCGAGCCCGGGUAAGUGUCAAUAGUCUGCAUGCCGCCGGGCGCCAUGCCUGCAGGUCGACUCUAGAAAACAUG,binding signal,[9],2.83 log2 enrichment (interaction score)
GGCUAGAACUAGUGGAUCCCCCGGCGCCCGGCGGCUCGAGCCCGGGUAAGUGAAAAUAGUCUGCAUGCCGCCGGGCGCCAUGCCUGCAGGUCGACUCUAGAAAACAUG,binding signal,[5],2.69 log2 enrichment (interaction score)
GGCUAGAACUAGUGGAUCCCCCGGCGCCCGGCGGCUCGAGCCCGGGUAAGUGUAAAUUGUCUGCAUGCCGCCGGGCGCCAUGCCUGCAGGUCGACUCUAGAAAACAUG,binding signal,[11],2.37 log2 enrichment (interaction score)
GGCUAGAACUAGUGGAUCCCCCGGCGCCCGGCGGCUCGAGCCCGGGUAAGUGUAAAUCGUCUGCAUGCCGCCGGGCGCCAUGCCUGCAGGUCGACUCUAGAAAACAUG,binding signal,[11],1.8 log2 enrichment (interaction score)
GGCUAGAACUAGUGGAUCCCCCGGCGCCCGGCGGCUCGAGCCCGGGUAAGUGUAAGUAGUCUGCAUGCCGCCGGGCGCCAUGCCUGCAGGUCGACUCUAGAAAACAUG,binding signal,[12],4.51 log2 enrichment (interaction score)
GGCUAGAACUAGUGGAUCCCCCGGCGCCCGGCGGCUCGAGCCCGGGUAAGUGUAAAUGGUCUGCAUGCCGCCGGGCGCCAUGCCUGCAGGUCGACUCUAGAAAACAUG,binding signal,[13],4.27 log2 enrichment (interaction score)
GGCUAGAACUAGUGGAUCCCCCGGCGCCCGGCGGCUCGAGCCCGGGUAAGUCUAAAUAGUCUGCAUGCCGCCGGGCGCCAUGCCUGCAGGUCGACUCUAGAAAACAUG,binding signal,[14],3.12 log2 enrichment (interaction score)
